Tests used:
Test in all cases: log2 ratio of Biotin-Ahx-Ub-VS probe labelling (fragment/DMSO); higher = less target engagement (more negative = stronger competition), active = hit call of the paper (q ≤ 0.05, log2 ratio ≤ -1)
Settings in all cases: compound concentration: 200 uM; treatment time: 3 h
USP34 = USP34 (UniProt Q70CQ2)
How it was run: (§1)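 Triplicate samples of HEK293T lysate, 495 µg each, received fragment at 200 µM or vehicle for 3 h, followed by Biotin-Ahx-Ub-VS (0.5 µM final) for 1 h. After NeutrAvidin enrichment of labelled DUBs and LysC/trypsin digestion, peptides were run by diaPASEF LC-MS/MS. The values are average log2 fragment/vehicle ratios from global-median-normalised Spectronaut label-free quantities, tested by unpaired t-test on proteins having ≥2 unique peptides.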

USP36 = target: T1, USP36 (UniProt Q9P275)
T1 sequence (whole entry): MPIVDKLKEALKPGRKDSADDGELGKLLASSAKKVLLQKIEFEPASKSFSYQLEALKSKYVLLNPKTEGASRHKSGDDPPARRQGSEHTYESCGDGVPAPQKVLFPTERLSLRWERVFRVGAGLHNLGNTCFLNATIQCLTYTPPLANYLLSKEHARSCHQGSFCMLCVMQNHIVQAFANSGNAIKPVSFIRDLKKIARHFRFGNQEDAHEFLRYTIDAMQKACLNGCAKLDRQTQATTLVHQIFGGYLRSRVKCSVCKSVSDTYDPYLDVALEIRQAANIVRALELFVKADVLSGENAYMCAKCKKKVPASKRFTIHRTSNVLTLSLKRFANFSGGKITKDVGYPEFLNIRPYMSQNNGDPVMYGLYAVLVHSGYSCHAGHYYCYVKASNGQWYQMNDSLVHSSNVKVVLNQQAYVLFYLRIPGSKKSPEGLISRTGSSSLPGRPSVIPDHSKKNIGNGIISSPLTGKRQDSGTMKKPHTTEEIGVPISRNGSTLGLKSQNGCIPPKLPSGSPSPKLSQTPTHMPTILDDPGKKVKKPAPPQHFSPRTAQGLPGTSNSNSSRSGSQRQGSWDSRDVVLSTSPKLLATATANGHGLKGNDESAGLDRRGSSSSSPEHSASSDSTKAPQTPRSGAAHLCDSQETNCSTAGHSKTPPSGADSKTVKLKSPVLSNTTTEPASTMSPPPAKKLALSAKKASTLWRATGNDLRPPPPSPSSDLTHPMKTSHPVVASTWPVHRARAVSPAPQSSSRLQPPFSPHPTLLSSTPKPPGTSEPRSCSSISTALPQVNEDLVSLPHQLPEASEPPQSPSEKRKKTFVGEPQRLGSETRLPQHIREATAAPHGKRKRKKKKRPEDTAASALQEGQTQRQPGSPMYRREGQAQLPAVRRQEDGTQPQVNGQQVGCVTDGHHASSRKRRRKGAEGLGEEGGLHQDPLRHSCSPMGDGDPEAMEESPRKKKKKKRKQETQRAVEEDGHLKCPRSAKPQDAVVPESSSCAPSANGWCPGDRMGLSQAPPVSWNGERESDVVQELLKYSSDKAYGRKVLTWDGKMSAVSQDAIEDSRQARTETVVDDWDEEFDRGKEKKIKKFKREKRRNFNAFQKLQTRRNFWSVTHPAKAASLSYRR
How it was run: as §1

USP38 = target: T2, USP38 (UniProt Q8NB14)
T2 sequence (whole entry): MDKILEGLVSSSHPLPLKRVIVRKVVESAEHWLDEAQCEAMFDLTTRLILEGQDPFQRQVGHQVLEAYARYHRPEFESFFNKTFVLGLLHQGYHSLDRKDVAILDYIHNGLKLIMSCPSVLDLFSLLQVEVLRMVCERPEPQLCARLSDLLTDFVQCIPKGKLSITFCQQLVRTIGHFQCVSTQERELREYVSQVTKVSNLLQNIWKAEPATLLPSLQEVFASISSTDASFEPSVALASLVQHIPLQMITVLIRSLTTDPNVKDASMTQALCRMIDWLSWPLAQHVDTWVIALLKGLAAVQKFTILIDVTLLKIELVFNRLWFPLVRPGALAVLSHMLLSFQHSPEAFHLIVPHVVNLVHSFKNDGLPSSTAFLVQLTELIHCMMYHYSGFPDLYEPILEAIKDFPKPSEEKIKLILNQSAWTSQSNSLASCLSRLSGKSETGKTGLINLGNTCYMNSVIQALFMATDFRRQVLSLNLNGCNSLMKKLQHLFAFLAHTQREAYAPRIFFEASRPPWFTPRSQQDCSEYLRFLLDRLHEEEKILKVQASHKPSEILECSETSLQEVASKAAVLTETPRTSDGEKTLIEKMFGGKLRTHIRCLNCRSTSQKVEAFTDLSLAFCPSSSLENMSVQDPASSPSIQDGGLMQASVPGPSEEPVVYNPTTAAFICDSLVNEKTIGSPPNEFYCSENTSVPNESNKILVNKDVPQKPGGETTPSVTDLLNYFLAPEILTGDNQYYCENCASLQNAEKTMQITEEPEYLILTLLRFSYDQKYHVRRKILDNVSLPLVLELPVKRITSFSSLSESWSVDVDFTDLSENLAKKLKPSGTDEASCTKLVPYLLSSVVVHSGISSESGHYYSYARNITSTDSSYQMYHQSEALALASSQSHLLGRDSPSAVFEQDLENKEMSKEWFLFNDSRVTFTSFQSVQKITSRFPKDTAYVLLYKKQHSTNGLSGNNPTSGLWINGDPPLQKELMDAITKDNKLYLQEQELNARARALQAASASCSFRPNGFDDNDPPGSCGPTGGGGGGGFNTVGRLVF
How it was run: as §1

USP39 = target: T3, USP39 (UniProt Q53GS9)
T3 sequence (whole entry): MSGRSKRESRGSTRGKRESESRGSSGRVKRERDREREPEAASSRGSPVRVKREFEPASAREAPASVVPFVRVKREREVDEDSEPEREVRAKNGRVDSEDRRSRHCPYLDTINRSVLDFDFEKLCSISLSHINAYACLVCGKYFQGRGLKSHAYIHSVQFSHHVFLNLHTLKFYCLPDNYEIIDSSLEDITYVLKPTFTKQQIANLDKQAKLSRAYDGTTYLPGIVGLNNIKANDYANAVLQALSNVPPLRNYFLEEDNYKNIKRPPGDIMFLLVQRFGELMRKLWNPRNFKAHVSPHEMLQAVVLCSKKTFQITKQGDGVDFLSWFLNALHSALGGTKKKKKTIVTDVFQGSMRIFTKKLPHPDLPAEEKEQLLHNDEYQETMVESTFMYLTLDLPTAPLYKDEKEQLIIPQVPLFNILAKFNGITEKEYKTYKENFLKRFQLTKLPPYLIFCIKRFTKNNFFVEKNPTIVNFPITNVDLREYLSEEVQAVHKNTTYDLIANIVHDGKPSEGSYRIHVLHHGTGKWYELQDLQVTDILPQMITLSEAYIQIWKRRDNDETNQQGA
How it was run: as §1

USP4 = target: T4, USP4 (UniProt Q13107)
T4 sequence (whole entry): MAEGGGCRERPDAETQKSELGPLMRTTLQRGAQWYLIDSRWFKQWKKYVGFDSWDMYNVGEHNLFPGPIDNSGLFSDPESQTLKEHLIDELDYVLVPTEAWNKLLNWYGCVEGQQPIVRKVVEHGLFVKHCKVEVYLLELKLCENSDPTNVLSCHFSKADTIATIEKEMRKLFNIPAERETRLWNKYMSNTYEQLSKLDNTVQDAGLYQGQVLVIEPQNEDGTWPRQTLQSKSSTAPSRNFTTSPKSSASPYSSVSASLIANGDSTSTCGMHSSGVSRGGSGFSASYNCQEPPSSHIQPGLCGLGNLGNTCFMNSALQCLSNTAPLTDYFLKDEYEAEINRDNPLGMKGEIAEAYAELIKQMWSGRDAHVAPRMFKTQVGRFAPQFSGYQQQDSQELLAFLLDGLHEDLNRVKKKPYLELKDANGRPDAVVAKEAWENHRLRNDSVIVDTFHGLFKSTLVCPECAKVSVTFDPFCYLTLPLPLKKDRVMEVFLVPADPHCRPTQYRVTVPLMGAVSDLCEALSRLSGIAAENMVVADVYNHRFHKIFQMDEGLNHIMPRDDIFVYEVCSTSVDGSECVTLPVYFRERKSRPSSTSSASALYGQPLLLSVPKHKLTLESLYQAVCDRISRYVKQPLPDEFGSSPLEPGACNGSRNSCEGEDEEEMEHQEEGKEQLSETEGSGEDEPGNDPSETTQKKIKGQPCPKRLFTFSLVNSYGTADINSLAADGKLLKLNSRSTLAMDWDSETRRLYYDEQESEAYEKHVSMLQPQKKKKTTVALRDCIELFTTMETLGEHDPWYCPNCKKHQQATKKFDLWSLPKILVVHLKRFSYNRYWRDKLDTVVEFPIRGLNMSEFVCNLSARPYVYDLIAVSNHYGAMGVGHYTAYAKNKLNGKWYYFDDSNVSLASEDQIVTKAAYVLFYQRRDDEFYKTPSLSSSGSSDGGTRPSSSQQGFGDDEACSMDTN
How it was run: as §1

Measured: log2 ratio of Biotin-Ahx-Ub-VS probe labelling

USP34, sequence (Q70CQ2 whole entry, the tested form may be a part): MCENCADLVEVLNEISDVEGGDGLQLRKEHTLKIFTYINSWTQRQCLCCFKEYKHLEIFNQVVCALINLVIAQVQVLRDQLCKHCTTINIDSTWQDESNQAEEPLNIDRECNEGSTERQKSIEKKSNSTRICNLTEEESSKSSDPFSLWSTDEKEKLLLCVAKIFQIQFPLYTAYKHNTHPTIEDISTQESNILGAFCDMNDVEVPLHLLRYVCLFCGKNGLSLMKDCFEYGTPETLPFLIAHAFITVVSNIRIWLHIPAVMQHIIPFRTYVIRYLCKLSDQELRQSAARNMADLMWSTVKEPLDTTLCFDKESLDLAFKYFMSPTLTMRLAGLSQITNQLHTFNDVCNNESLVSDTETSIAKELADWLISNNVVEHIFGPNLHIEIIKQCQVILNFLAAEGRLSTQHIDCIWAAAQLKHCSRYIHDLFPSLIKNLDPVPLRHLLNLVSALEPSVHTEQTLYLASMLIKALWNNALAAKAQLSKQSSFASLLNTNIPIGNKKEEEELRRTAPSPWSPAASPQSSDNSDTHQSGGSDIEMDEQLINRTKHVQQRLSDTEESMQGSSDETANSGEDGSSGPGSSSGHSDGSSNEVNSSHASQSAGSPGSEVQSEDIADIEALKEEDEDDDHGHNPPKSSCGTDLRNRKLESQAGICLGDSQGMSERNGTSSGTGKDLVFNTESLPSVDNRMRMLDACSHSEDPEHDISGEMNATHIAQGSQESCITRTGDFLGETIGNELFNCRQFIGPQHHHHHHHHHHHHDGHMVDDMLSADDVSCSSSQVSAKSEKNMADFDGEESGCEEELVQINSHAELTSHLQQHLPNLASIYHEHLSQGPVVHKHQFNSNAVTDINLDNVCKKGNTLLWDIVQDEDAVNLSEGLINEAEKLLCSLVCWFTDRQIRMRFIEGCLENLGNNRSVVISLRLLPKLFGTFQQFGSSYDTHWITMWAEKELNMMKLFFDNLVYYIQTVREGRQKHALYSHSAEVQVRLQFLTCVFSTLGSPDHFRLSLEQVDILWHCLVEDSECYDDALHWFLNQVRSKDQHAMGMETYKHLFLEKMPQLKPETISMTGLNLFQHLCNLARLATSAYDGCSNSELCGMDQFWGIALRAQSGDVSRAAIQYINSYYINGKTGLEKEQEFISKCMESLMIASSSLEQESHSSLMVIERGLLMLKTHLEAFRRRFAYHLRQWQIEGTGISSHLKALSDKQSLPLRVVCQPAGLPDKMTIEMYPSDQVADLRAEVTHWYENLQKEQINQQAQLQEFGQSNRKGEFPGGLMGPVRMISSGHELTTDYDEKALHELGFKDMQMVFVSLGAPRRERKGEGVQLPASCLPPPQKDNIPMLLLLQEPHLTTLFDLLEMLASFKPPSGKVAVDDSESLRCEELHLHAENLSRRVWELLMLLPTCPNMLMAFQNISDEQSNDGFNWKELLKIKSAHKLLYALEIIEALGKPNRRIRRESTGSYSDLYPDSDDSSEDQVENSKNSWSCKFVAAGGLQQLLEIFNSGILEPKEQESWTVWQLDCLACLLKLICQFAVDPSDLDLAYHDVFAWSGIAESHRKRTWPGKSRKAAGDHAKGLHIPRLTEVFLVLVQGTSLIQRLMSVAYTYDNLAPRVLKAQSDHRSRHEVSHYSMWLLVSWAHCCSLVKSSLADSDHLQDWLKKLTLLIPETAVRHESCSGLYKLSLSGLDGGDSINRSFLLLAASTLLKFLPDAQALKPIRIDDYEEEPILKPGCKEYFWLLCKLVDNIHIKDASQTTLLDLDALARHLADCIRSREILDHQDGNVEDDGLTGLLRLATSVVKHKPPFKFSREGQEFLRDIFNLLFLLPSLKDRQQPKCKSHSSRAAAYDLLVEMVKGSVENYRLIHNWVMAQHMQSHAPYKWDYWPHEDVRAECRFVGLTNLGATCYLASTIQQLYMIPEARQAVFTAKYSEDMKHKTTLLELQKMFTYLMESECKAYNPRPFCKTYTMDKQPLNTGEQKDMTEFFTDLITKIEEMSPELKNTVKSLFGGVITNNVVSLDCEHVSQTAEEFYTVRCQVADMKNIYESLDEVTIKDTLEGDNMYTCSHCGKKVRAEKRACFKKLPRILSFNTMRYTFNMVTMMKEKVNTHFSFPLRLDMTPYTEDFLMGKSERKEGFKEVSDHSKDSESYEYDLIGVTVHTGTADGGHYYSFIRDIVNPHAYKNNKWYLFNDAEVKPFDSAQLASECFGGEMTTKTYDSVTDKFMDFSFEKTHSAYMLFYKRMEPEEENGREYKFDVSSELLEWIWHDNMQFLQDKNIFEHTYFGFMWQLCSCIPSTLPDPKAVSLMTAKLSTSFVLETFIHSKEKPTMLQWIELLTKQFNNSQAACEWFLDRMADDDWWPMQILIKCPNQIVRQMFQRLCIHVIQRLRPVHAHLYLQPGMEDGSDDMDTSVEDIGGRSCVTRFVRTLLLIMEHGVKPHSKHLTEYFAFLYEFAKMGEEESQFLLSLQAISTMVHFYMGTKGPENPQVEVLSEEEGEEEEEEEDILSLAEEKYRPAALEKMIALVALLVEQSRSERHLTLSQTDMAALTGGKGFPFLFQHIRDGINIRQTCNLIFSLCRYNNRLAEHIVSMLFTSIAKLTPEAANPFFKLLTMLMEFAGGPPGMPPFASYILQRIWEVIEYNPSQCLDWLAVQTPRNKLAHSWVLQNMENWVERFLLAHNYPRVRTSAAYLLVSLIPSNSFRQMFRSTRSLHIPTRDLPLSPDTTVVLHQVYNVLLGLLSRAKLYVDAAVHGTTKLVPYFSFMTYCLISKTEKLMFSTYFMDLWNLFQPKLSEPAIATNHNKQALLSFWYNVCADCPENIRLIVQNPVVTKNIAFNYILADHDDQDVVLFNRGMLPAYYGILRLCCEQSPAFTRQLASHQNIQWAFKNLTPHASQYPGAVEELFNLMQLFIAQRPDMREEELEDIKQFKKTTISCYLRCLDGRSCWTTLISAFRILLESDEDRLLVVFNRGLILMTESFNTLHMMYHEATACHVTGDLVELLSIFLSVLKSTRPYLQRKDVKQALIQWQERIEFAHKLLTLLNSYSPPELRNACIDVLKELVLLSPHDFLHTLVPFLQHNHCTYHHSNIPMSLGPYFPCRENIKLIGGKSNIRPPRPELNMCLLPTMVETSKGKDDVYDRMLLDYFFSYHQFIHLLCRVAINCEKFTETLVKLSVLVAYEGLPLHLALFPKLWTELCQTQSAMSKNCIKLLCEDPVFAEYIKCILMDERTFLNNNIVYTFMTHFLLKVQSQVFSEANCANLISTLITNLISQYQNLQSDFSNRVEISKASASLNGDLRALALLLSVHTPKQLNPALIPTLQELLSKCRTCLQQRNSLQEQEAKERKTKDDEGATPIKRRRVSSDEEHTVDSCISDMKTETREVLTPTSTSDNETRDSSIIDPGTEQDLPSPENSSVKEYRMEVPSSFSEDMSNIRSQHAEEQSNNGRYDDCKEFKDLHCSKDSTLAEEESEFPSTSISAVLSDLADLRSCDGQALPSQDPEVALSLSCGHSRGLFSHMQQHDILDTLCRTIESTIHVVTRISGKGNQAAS

O=C(CCl)NCc1ccc(N2CCOCC2)c(F)c1
inactive: USP34 -0.0627 | USP36 -0.165 | USP38 0.104 | USP39 0.0411 | USP4 0.263

From the supplement of paper PMC11732987, “Enantioselective OTUD7B fragment discovery through chemoproteomics screening and high-throughput optimisation” (Communications Chemistry, 2025)
